Compounds without any hit were thinned out: in the full panel of roughly 83,000, 20% have a hit.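 Testing used 96-well plates and a 48-hour single-concentration exposure. Example: -40 means 40% of the starting cells died.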 Active and inactive are the calls of the source. The calls were made as follows: active = growth percent below 10; inactive = the rest.
The compounds below were run on SF-268 CNS (assay: NCI-60 one-dose screen, 48 h (100 = growth as untreated, 0 = no growth, -100 = all killed)). Details: 10 µM unless noted.
`CC(=O)NNC(=O)c1sc(NC(C)=O)nc1C` was tested, and the growth was 93.2% (inactive). In the case of `Nc1ccc(S(=O)(=O)c2ccc(NO)cc2)cc1`, the growth is reported as 109% (inactive). For `Cc1c(Cc2ccccc2)c(=O)oc2c(C)c(OCC(=O)n3nc(C#N)cc3N)ccc12`, the growth was 97.1% (inactive). `NC(=O)CC(NC(=O)COc1ccc(Cl)cc1Cl)C(=O)O` (stereo not given) was tested, and the growth was 101% (inactive). For `CCCCCCCCC1OC1CCCCCCCC(=O)O` (stereo not given), the growth was 107% (inactive). `CC(=O)/C(=C/c1ccc(-c2ccccc2)cc1)C(=O)c1ccccc1` was tested, and the growth was 85.9% (inactive). With `COc1ccc(-c2nc(Nc3nc4ccccc4[nH]3)nc(N)c2C#N)cc1` the growth was 99% (inactive). With `CCC(CCCN1C(=O)c2ccccc2C1=O)Nc1cc(OC)cc2cccnc12` (stereo not given) the growth was 119% (inactive). In the case of `CC(=O)OC1/C=C\CC/C=C\C1` (stereo not given), the growth is reported as 107% (inactive). For `CCc1ccc(C(=Nc2ccc(N(C)C(=O)CN3CCN(C)CC3)cc2)c2c(O)[nH]c3ccc(C(=O)OC)cc23)cc1`, the growth was -69.9% (active). With `c1ccc2[nH]c(-c3ccc(OCCCCCOc4ccc(-c5nc6ccccc6[nH]5)cc4)cc3)nc2c1` the growth was -37.7% (active). With `Oc1ccc(CN(Cc2ccc(C(F)(F)F)cc2)Cc2ccc(O)c3ncccc23)c2cccnc12` the growth was 25.6% (inactive). For `COc1ccc2nc3cc(Cl)ccc3c(NCCCNC(C)=O)c2c1`, the growth was 43% (inactive). With `O=C(N/N=C\c1ccc(Cl)cc1)C(=O)N/N=C\c1ccc(Cl)cc1` the growth was 120% (inactive). For `Cc1nc2c(nnn2-c2ccccc2)c2nc(-c3ccccc3)oc(=O)c12`, the growth was 108% (inactive). In the case of `COC(=O)c1ccc2[nH]c(O)c(C(=Nc3ccc(N(C)C(=O)CN4CCN(C)CC4)cc3)c3ccc(N)cc3)c2c1`, the growth is reported as 62.4% (inactive). With `Cc1nc(N)sc1C(=O)NCCO` the growth was 98.6% (inactive). In the case of `CC(=O)Nc1nc(C)c(C(=O)N/N=C/N2CCOCC2)s1`, the growth is reported as 103% (inactive). For `O=C(O)CC1Cc2ccccc2C1C(=O)O` (stereo not given), the growth was 100% (inactive). In the case of `Cc1ccc2c(c1)C(=O)CCS2`, the growth is reported as 112% (inactive). For `CCC(C)(C)c1ccc(OCCCCCCN2CCNCC2)cc1`, the growth was 78.5% (inactive). `c1ccc(Nc2ccccn2)cc1` was tested, and the growth was 115% (inactive). With `Brc1ccc(-c2nc3ccccc3s2)cc1` the growth was 90% (inactive). For `O=C1/C(=N\c2cc(=O)[nH]n2S(=O)(=O)c2ccccc2)Nc2ccccc21`, the growth was 97.6% (inactive). `CCCC(C)c1cc(Cc2cc(Cl)cc(Cl)c2O)c(O)c(Cc2cc(Cl)cc(Cl)c2O)c1` (stereo not given) was tested, and the growth was 16.3% (inactive). For `c1ccc(Nc2ncc3c(n2)-c2cccn2CC3)cc1`, the growth was 85.8% (inactive). `CC1=C(C)C(=O)C(C(C)C2=C(C)C(=O)C(C)=C(C)C2=O)=C(C)C1=O` was tested, and the growth was 101% (inactive). In the case of `C=CCSc1nnc(COc2ccc3c(C)c(Cc4ccccc4)c(=O)oc3c2C)o1`, the growth is reported as 101% (inactive). With `CCOc1nc(-c2ccccc2)cc2c(O)c(C(=O)N/N=C/c3ccccc3O)[nH]c(=O)c12` the growth was 79.6% (inactive). `CC(=O)Nc1nc(C)c(C(=O)NNC(=O)Nc2ccccc2)s1` was tested, and the growth was 99.8% (inactive). For `c1cc[c]([Bi]([c]2ccccc2)[c]2ccccc2)cc1`, the growth was 104% (inactive). `COc1cc(NC(=O)CSc2nc3ccc(Cl)cc3c(=O)n2-c2ccc(F)cc2)cc(OC)c1OC` was tested, and the growth was 79.8% (inactive). For `CC(=O)Nc1nc(C)c(C(=O)NN)s1`, the growth was 95.2% (inactive). In the case of `COC(=O)C(C)[C@H]1CC[C@@H]2[C@]1(C)CC=C1[C@]23C=C[C@]2(C[C@@H](OC(C)=O)CC[C@]12C)C(C(=O)OC)C3C(=O)OC` (stereo not given in full), the growth is reported as 90.5% (inactive). `Cc1nc2c(nnn2-c2ccccc2)c2nc(-c3ccc(Cl)cc3)oc(=O)c12` was tested, and the growth was 103% (inactive). `CCCCCCCCC/C(=N\NC(=O)c1ccncc1)c1ccc(O)c(O)c1O` was tested, and the growth was 17.6% (inactive). `CNCCCNCCCCNCCCN1C(=O)c2ccc3c4c(ccc(c24)C1=O)C(=O)N(CCCNCc1ccccc1OC)C3=O` was tested, and the growth was 17.7% (inactive). For `Cc1nc(NC(=S)Nc2ccc(F)cc2)sc1C(=O)NNC(=S)Nc1ccc(F)cc1`, the growth was 92.4% (inactive). For `CCOc1ccc(/C=N/NC(=O)c2cccc3ccccc23)cc1OCC`, the growth was 108% (inactive). `O=C(/C=C/c1ccc(Br)cc1)c1ccccc1` was tested, and the growth was 90.9% (inactive).

These compounds were tested on SF-295 CNS in the same assay as above. Details: 10 µM unless noted.
In the case of `CC(=O)NNC(=O)c1sc(NC(C)=O)nc1C`, the growth is reported as 106% (inactive). `Nc1ccc(S(=O)(=O)c2ccc(NO)cc2)cc1` was tested, and the growth was 106% (inactive). With `Cc1c(Cc2ccccc2)c(=O)oc2c(C)c(OCC(=O)n3nc(C#N)cc3N)ccc12` the growth was 94.7% (inactive). For `NC(=O)CC(NC(=O)COc1ccc(Cl)cc1Cl)C(=O)O` (stereo not given), the growth was 100% (inactive). For `CCCCCCCCC1OC1CCCCCCCC(=O)O` (stereo not given), the growth was 97.4% (inactive). `CC(=O)/C(=C/c1ccc(-c2ccccc2)cc1)C(=O)c1ccccc1` was tested, and the growth was 92.3% (inactive). For `COc1ccc(-c2nc(Nc3nc4ccccc4[nH]3)nc(N)c2C#N)cc1`, the growth was 114% (inactive). In the case of `CCC(CCCN1C(=O)c2ccccc2C1=O)Nc1cc(OC)cc2cccnc12` (stereo not given), the growth is reported as 111% (inactive). With `CC(=O)OC1/C=C\CC/C=C\C1` (stereo not given) the growth was 97.3% (inactive). `CCc1ccc(C(=Nc2ccc(N(C)C(=O)CN3CCN(C)CC3)cc2)c2c(O)[nH]c3ccc(C(=O)OC)cc23)cc1` was tested, and the growth was -88% (active). In the case of `c1ccc2[nH]c(-c3ccc(OCCCCCOc4ccc(-c5nc6ccccc6[nH]5)cc4)cc3)nc2c1`, the growth is reported as 53% (inactive). For `Oc1ccc(CN(Cc2ccc(C(F)(F)F)cc2)Cc2ccc(O)c3ncccc23)c2cccnc12`, the growth was 6.95% (active). With `COc1ccc2nc3cc(Cl)ccc3c(NCCCNC(C)=O)c2c1` the growth was 45.7% (inactive). With `O=C(N/N=C\c1ccc(Cl)cc1)C(=O)N/N=C\c1ccc(Cl)cc1` the growth was 96.8% (inactive). With `Cc1nc2c(nnn2-c2ccccc2)c2nc(-c3ccccc3)oc(=O)c12` the growth was 101% (inactive). `COC(=O)c1ccc2[nH]c(O)c(C(=Nc3ccc(N(C)C(=O)CN4CCN(C)CC4)cc3)c3ccc(N)cc3)c2c1` was tested, and the growth was 99.1% (inactive). With `Cc1nc(N)sc1C(=O)NCCO` the growth was 108% (inactive). With `CC(=O)Nc1nc(C)c(C(=O)N/N=C/N2CCOCC2)s1` the growth was 110% (inactive). `O=C(O)CC1Cc2ccccc2C1C(=O)O` (stereo not given) was tested, and the growth was 100% (inactive). For `Cc1ccc2c(c1)C(=O)CCS2`, the growth was 108% (inactive). For `CCC(C)(C)c1ccc(OCCCCCCN2CCNCC2)cc1`, the growth was 84.4% (inactive). For `c1ccc(Nc2ccccn2)cc1`, the growth was 102% (inactive). For `Brc1ccc(-c2nc3ccccc3s2)cc1`, the growth was 98% (inactive). With `O=C1/C(=N\c2cc(=O)[nH]n2S(=O)(=O)c2ccccc2)Nc2ccccc21` the growth was 101% (inactive). With `CCCC(C)c1cc(Cc2cc(Cl)cc(Cl)c2O)c(O)c(Cc2cc(Cl)cc(Cl)c2O)c1` (stereo not given) the growth was -38.6% (active). `c1ccc(Nc2ncc3c(n2)-c2cccn2CC3)cc1` was tested, and the growth was 99.2% (inactive). For `CC1=C(C)C(=O)C(C(C)C2=C(C)C(=O)C(C)=C(C)C2=O)=C(C)C1=O`, the growth was 128% (inactive). With `C=CCSc1nnc(COc2ccc3c(C)c(Cc4ccccc4)c(=O)oc3c2C)o1` the growth was 99.9% (inactive). For `CCOc1nc(-c2ccccc2)cc2c(O)c(C(=O)N/N=C/c3ccccc3O)[nH]c(=O)c12`, the growth was 103% (inactive). With `CC(=O)Nc1nc(C)c(C(=O)NNC(=O)Nc2ccccc2)s1` the growth was 116% (inactive). For `c1cc[c]([Bi]([c]2ccccc2)[c]2ccccc2)cc1`, the growth was 103% (inactive). For `COc1cc(NC(=O)CSc2nc3ccc(Cl)cc3c(=O)n2-c2ccc(F)cc2)cc(OC)c1OC`, the growth was 80% (inactive). For `CC(=O)Nc1nc(C)c(C(=O)NN)s1`, the growth was 133% (inactive). For `COC(=O)C(C)[C@H]1CC[C@@H]2[C@]1(C)CC=C1[C@]23C=C[C@]2(C[C@@H](OC(C)=O)CC[C@]12C)C(C(=O)OC)C3C(=O)OC` (stereo not given in full), the growth was 88.4% (inactive). In the case of `Cc1nc2c(nnn2-c2ccccc2)c2nc(-c3ccc(Cl)cc3)oc(=O)c12`, the growth is reported as 102% (inactive). `CCCCCCCCC/C(=N\NC(=O)c1ccncc1)c1ccc(O)c(O)c1O` was tested, and the growth was 16.3% (inactive). With `CNCCCNCCCCNCCCN1C(=O)c2ccc3c4c(ccc(c24)C1=O)C(=O)N(CCCNCc1ccccc1OC)C3=O` the growth was 22.1% (inactive). In the case of `Cc1nc(NC(=S)Nc2ccc(F)cc2)sc1C(=O)NNC(=S)Nc1ccc(F)cc1`, the growth is reported as 40.6% (inactive). `CCOc1ccc(/C=N/NC(=O)c2cccc3ccccc23)cc1OCC` was tested, and the growth was 89.1% (inactive). In the case of `O=C(/C=C/c1ccc(Br)cc1)c1ccccc1`, the growth is reported as 96.7% (inactive).

Source: PubChem BioAssay (NCI)
